The species entered for the assay is Homo sapiens. The assay is described as follows: Quantitative High-Throughput Screen for Compounds Blocking the Interaction Between CBF-beta and RUNX1 for the Treatment of Acute Myeloid Leukemia: Summary. [Related pubchem assays (depositor defined):AID1477, AID504370, AID504374, AID504375]. The assay is classed as functional.
As for `CC1CC(NC(=O)C2C3CCC(O3)C2C(=O)O)CC(C)(C)C1` (centres undefined), the Potency was 112 nM (active).

For the molecule `O=C(O)CCCC[C@@H]1SC[C@H]2NC(=O)N[C@@H]12`, the Potency was 12600 nM (active).

Consider `O=C(O)CCCC[C@@H]1SC[C@@H]2NC(=O)N[C@@H]21`, for which the Potency was 1780 nM (active).

`CCCCn1c(NS(=O)(=O)c2ccccc2)c(C(=O)OCC)c2nc3ccccc3nc21`: the Potency is 112 nM (active).
